Screening data as filed in PubChem.
Compounds with a hit are over-represented: about 21% of the library has one in this group of screens.
Cycloheximide cs: Cycloheximide Counterscreen for Small Molecule Inhibitors of Shiga Toxin | cell reporter, cycloheximide protein synthesis inhibition counterscreen | max response, % | AID 2314, 2010 | actives 12% (n = 300,000); in the data active = max response mostly above about 13%, no sharp cut-off; inactive = mostly below about 14%; also: read at 38.3 µM for the half of the compounds with a filed dose
Pf growth 96h: Primary qHTS for delayed death inhibitors of the malarial parasite plastid, 96 hour incubation; P. falciparum luciferase reporter growth, 96 h; Potency, µM (top dose mostly 28.7 µM), actives largely listed as inhibitors; actives 6.9% (n = 320,000)
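Erythrocytes infected with luciferase-expressing P. falciparum were dispensed at 2% hematocrit and 0.05% parasitemia (final), then incubated with compounds 96 hours at 37 C in 5% CO2. Luminescence after detection reagent addition reported growth.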
Pf growth 48h: Primary qHTS for delayed death inhibitors of the malarial parasite plastid, 48 hour incubation. Potency, µM (titrated, usually from 28.7 µM), hits mostly inhibitors. P. falciparum luciferase growth in erythrocytes, 48 h. AID 504832, 2011. actives 5.9% (n = 310,000)
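Compounds are pin-transferred into medium, infected erythrocytes (2% hematocrit, 0.1% parasitemia final) are added, and plates sit one parasite generation at 37 C in 5% CO2. Detection reagent is then added and luminescence measured.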
Shiga toxin inh: A qHTS for Small Molecule Inhibitors of Shiga Toxin; Vero cells, Shiga toxin protein synthesis inhibition reporter; inhibition, % at 38.7 µM; actives 9.2% (n = 290,000); AID 2315, 2010; in the data active = inhibition mostly above about 28%, no sharp cut-off; inactive = mostly below about 43%
SARS PLpro yeast: qHTS of Yeast-based Assay for SARS-CoV PLP. S. cerevisiae expressing SARS-CoV PLpro, growth rescue. actives 0.19% (n = 330,000). Potency, µM (doses to about 32.9 µM), actives largely listed as activators. AID 485353, 2010; calls by dose curve; also: nearly all actives have a fitted effect of over 55% in size
NS1 inh: qHTS Assay for Inhibitors of Influenza NS1 Protein Function | Potency, µM (series often up to 46.1 µM) | actives 0.4% (n = 270,000) | AID 2326, 2010; calls by dose curve; also: actives are rising curves; nearly all actives have a fitted effect of over 50% in size
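A cell-based growth assay was used: compounds that relieve NS1-induced slow growth of budding yeast raise OD600. Assay medium was yeast nitrogen base with ammonium sulphate and -URA supplement, pH 6.0, with 2% galactose.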
Numbers stand for hits; n = inactive; u = inconclusive; x = no result shown; ! = not confirmed by another sample. Unless noted, calls follow the shape of the dose curve; as a rule, active = well fitted inhibition curve with a large enough effect; inconclusive = small, poorly fitted or top-dose-only effect, or another doubt; inactive = no such curve, though single readings can be large or run the other way.

SMILES | Cycloheximide cs | Pf growth 96h | Pf growth 48h | Shiga toxin inh | SARS PLpro yeast | NS1 inh
Cc1csc(N/N=C/c2ccccc2F)n1 | 38.5 | n | n | 56.1 | x | n
CCOC(=O)c1sc2nc3c(cc2c1N)COC(C)(C)C3 | 38.0 | n | n | 28.5 | n | n
C=CCn1c(O)c(C(C)=Nc2cccc(C(F)(F)F)c2)c(=O)[nH]c1=O | n | n | n | n | n | n
COc1ccc(Cn2nnnc2C(c2ccccn2)N2CCN(c3cc(Cl)ccc3C)CC2)cc1 (stereo not drawn) | n | x | 12µM | n | n | n
CCCS(=O)(=O)NCCc1csc(-c2cccnc2)n1 | x | x | x | x | x | n
Cc1ccc(S(C)(=O)=O)cc1C(=O)N1CC(C(N)=O)Oc2ccccc21 (stereo not drawn) | n | n | n | n | n | n
COc1ccc(Cn2nnnc2C(c2ccc(F)cc2)N2CCN(C3CCCC3)CC2)cc1 (stereo not drawn) | n | n | u | n | n | n
O=C(CCCN1C(=O)S/C(=C\C=C\c2ccccc2)C1=O)Nc1ccc(C(=O)O)cc1 | n | u | n | n | n | n
O=C(OCn1ncc(Br)c(Br)c1=O)c1ccc(F)cc1 | 23.9 | u | x | n | n | n
Cc1ccc(S(=O)(=O)Nc2ccc3c(c2)nc2n3CCN(Cc3ccccc3)C2)cc1 | n | u | u | n | n | u
CCN(CC(=O)Nc1ccc(NC(C)=O)cc1)C(=O)/C=C/c1ccc2c(c1)OCO2 | x | n | n | x | n | x
N[C@@H](Cc1ccc(N(CCCl)CCCl)cc1)C(=O)O | x | 9.53µM! | u | x | x | x
COCCCn1c(N)c(C(=O)OC(C)COC)c2nc3ccccc3nc21 (stereo not drawn) | n | u | n | n | n | n
OCC1CCCN(C(=S)Nc2ccc(Oc3ccccc3)cc2)C1 (stereo not drawn) | 43.1 | n | n | 80.5 | n | n
Cc1ccc(-c2[nH]ncc2CN2CCN(C(=O)c3cccs3)CC2)cc1C | n | u | n | n | n | n
CC(=O)OC1c2ccccc2C(=O)N1Cc1ccccc1Cl (stereo not drawn) | n | n | n | n | n | n
N#C/C(=C\Nc1ccccc1O)c1nc2ccccc2o1 | 25.9 | 10.4µM | 1.65µM | 70.6 | n | n
O=C(Nc1ccc(OC(F)F)c(Cl)c1)[C@@H]1CCCN1C(=O)c1cccs1 | n | 4.15µM | u | n | n | n
O=C(O)CCN1CC2([N+](=O)[O-])C=CC(=O)C([N+](=O)[O-])(C1)C2CC(=O)c1ccccc1 (stereo not drawn) | n | n | n | n | n | n
CCc1nnc(NC(=O)c2cc3c(s2)CCCCC3)s1 | x | x | x | x | x | n
Cc1cc2c(C(C)C)c(O)c(O)c(C=O)c2c(O)c1-c1c(C)cc2c(C(C)C)c(O)c(O)c(C=O)c2c1O | n | 5.2µM | 13µM | n | 10µM | 0.35µM!
O=C(Nc1cccc(-c2nc3ncccc3o2)c1)c1sc2cc(Cl)ccc2c1Cl | n | n | n | 43.7 | n | n
Fc1ccc(-c2nc(-c3cnccn3)no2)c(Cl)c1 | 40.3 | n | n | 83.3 | n | n
N#C/C(=C\c1ccco1)C(=O)NCc1ccccc1 | 35 | n | n | 41 | n | x
COc1ccccc1C(=O)NC(=S)Nc1ccc(S(=O)(=O)N2CCN(C)CC2)cc1 | n | n | n | n | n | n
SMILES | Cycloheximide cs | Pf growth 96h | Pf growth 48h | Shiga toxin inh | SARS PLpro yeast | NS1 inh
O=C(N/N=C/c1ccc2c(c1)OCO2)c1cc(-c2ccccc2)nc2ccccc12 | n | 12µM | u | n | n | n
COc1ccc(C2C(C(=O)c3cccs3)=C(O)C(=O)N2CCN2CCOCC2)c(OC)c1 (stereo not drawn) | n | n | n | n | n | n
Cn1nc(C(=O)Nc2cccc(Cl)c2)cc1C(=O)Nc1cccc(Cl)c1 | n | n | u | n | n | n
CC(=O)NC(C)Cc1ccccc1 (stereo not drawn) | n | n | x | n | n | n
O=C(O)CCc1nnc2n(Cc3ccc(F)cc3)c(=O)c3ccccc3n12 | n | n | x | n | n | n
CCN1C(=S)N[C@@H](CCc2ccccc2)C(C(=O)OC)=C1C | n | 9.28µM | u | n | n | n
O=C(Cn1cc(C(F)(F)F)ccc1=O)NCC1CCCO1 (stereo not drawn) | x | n | n | x | n | x
Nc1ccc(C(=O)n2c3ccccc3c3ccccc32)cc1 | n | 2.3µM | n | n | u | n
CCN1CCN(C(=O)CCn2c(=O)c3cccn3c3cccnc32)CC1 | n | u | n | n | n | n
CCOC(=O)Cc1csc(NC(=O)c2c(O)c3ccccc3n(CCC(C)C)c2=O)n1 | n | n | u | n | n | n
Clc1ccc(OCCn2c(-c3ccco3)nc3ccccc32)cc1 | n | 12µM | x | n | n | n
CCN(CC)S(=O)(=O)c1ccc(C(=O)Nc2cc(C)cc(C)c2)cc1 | n | u | u | n | n | n
Cc1cccc(C)c1OCc1nnc(SCC(=O)Nc2ccc(N3CCOCC3)cc2)o1 | n | n | n | n | n | n
O=c1c2ccccc2nnn1CSc1nnc2sc3ccccc3n12 | 37.8 | n | n | 79.2 | n | n
O=C(/C=C/c1cccc([N+](=O)[O-])c1)NCCSCc1ccccc1Cl | n | 2.94µM | n | n | n | n
COCCn1c(SCC(=O)NNC(=O)c2ccccc2)nc2ccccc2c1=O | n | u | n | n | n | n
Cc1ccc(NC(=O)/C(C#N)=C/c2ccccc2C(F)(F)F)cc1 | 27 | n | n | n | n | n
CCOc1ccc(-c2[nH]ncc2-c2csc(C)n2)c(O)c1 | n | n | n | n | n | n
CN1CCN(NC(=O)NC2CCCCC2)CC1 | n | n | n | n | n | n
Cc1nnsc1SCCNC(=O)Nc1ccc(Cl)cc1 | 24 | u | u | 82 | n | n
CCOc1ccc(NC(=O)CN2CCCC2c2cccs2)cc1S(=O)(=O)N1CCCCC1 (stereo not drawn) | x | u | 11.7µM | x | n | x
O=C(C[C@@H]1C/C=C/CC[C@@H](Cc2ccc(F)cc2)C(=O)OC[C@H](Cc2ccccc2)NC1=O)N[C@H](CO)Cc1ccccc1 | x | x | x | x | n | x
Cc1cc(C)cc(NC(=O)CCNS(=O)(=O)c2cc(Br)cnc2N)c1 | n | u | n | n | n | n
O=[N+]([O-])c1ccc(SCc2c(F)cccc2Cl)nc1 | 19 | n | n | n | n | n
O=C(CN1CCC(C(=O)c2ccc(F)cc2)CC1)NCc1ccccc1F | n | 6.57µM | n | n | n | n
O=C(Nc1ccc(COc2ccccc2)cc1)Nc1cccc(C(=O)O)c1 | 17 | n | x | n | n | n
C=CCn1c(O)c(C(C)=Nc2cccc(C(=O)O)c2)c(=O)[nH]c1=O | 29 | n | n | 62 | n | n
CCCCCCn1c(=O)c(C(=O)Nc2nc(CC(=O)OCC)cs2)c(O)c2ccccc21 | n | n | 11.7µM | n | n | n
